The source of these data is PubChem BioAssay (NCATS).

Values without a mark were called inactive. Inconclusive results are not listed. Active and inactive are the calls of the source. Unless noted, calls follow the shape of the dose curve; as a rule, active = well fitted curve in the direction sought with a large enough effect; inconclusive = small, poorly fitted or top-dose-only effect, or another doubt; inactive = no such curve, though single readings can be large; an effect the other way counts as inactive or inconclusive. Bounds are passed on as bounds.

For experiment [1], the target named is Lysosomal acid glucosylceramidase (Homo sapiens) (UniProt P04062). Nature of the experiment: Glucocerebrosidase-p2 (AID 348; in the data active = potency below about 10 µM; also: potency is read from the fitted curve at half-maximal effect). Conditions: purified GBA, blue fluorogenic substrate, 40 min. In a few lines: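 Compounds titrated from 0.6 nM upwards against 0.2 nM enzyme in pH 5.9 citric acid/KH2PO4, taurocholate, tween-20; blue fluorogenic substrate 80 uM, 40 min room temperature, stopped and read Ex 365/Em 440 for AC50.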

A short description of experiment [2]: AP1 Signaling Pathway (AID 357; active = well fitted curve in either direction with a large enough effect, not every such curve was filed as active;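 also: ME-180 reporter cells stimulated with EGF at its EC50 level; % is scaled to controls: 0 for no effect and ±100 for the full control effect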). Conditions: ME-180 AP-1-bla reporter, EGF-induced, beta-lactamase ratio, 5 h; at 7.69 µM (top of the series) unless noted. The method, boiled down:
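A ratiometric CCF4 readout (405 nm excitation; 460 and 530 nm emission) quantified AP-1-driven beta-lactamase in ME-180 cells after 5 h with compound and EC50 EGF; AC50 values were derived for activators and inhibitors.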

Experiment [3] has as its target Cytochrome P450 1A2 (Homo sapiens) (UniProt P05177). Nature of the experiment: p450-cyp1a2 (AID 410; calls by dose curve; also: potency is read from the fitted curve at half-maximal effect). As to conditions: recombinant CYP1A2, luciferin-ME demethylation, luminescence; series mostly up to 57 µM. The method, boiled down:
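Inhibition was calculated relative to 57 uM furafylline (full inhibition). The reaction used human CYP1A2 at 20nM with Luciferin-ME at its Km, 100uM, driven by an NADPH-regenerating system for 60 min at room temperature.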

Experiment [4] can be described thus: NFAT Signaling Pathway (AID 444; active = well fitted curve in either direction with a large enough effect, not every such curve was filed as active;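 also: carbachol stimulus at about its EC50 of 1 µM final; % is scaled to controls: 0 for no effect and ±100 for the full control effect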). As to conditions: Jurkat NFAT-bla M1, carbachol, beta-lactamase ratio, 5 h; at 7.69 µM (top of the series) unless noted. In a few lines:
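Read-out: CCF4 FRET ratio (460 nm/530 nm) after 1 h RT dye loading, used for %activity and AC50 from titration series. Cells: Jurkat NFAT-β-lactamase/M1 line, treated with compound plus 1 uM carbachol for 5 h, 37 °C.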

A short description of experiment [5]: Stat Signaling Pathway (AID 446; active = well fitted curve in either direction with a large enough effect, not every such curve was filed as active;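 also: ME-180 cervical cancer cells given 40 pM IL-6 alongside compound; SIE-controlled beta-lactamase reporter measured as 460/530 nm FRET emission ratio; % is scaled to controls: 0 for no effect and ±100 for the full control effect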). Conditions: ME-180 SIE beta-lactamase reporter, IL-6 stimulated, 5 h; at 7.69 µM (top of the series) unless noted. The method, boiled down:
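Screening format detects activators and inhibitors alike: ME-180 SIE-bla cells stimulated at 40 pM IL-6 for 5 hrs with compound, then dual-emission beta-lactamase read at 405 nm excitation.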

For experiment [6], the target named is Glucocorticoid receptor (Homo sapiens) (UniProt P04150). Nature of the experiment: GR-GFP Redistribution (AID 450;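 active = compounds whose dose series gives a full or clear partial fitted curve of increased nuclear translocation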; also: potency is read from the fitted curve at half-maximal effect). Conditions: U2OS GR-GFP nuclear translocation, laser cytometry, 2 h.
Experiment [7] shares this target. Nature of the experiment: GR-EFC Redistribution (AID 451; calls by dose curve; also: potency is read from the fitted curve at half-maximal effect). As to conditions: CHO-K1 GR-EFC translocation, beta-gal luminescence, 2 h. In a few lines: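 Translocation of GR-ED fusion to nuclear EA restores b-gal, read by luminescence after 1 h room-temperature detection. Engineered CHO-K1 biosensor cells, 1,000/well, exposed 2 h at 37 C to titrations up to 46 uM final.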

In experiment [8] the target is Mitogen-activated protein kinase 10 (Mus musculus) (UniProt Q61831). Nature of the experiment: JNK3 AlphaScreen Assay (AID 530; active = well fitted curve in either direction with a large enough effect, not every such curve was filed as active;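 also: kinase came from lysate of stimulated human HepG2 cells; signal reports phosphorylation of biotinylated GST-cJun 1-79 at Ser73 with 10 µM ATP; % is scaled to controls: 0 for no effect and ±100 for the full control effect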). Conditions: JNK3 lysate, c-Jun phosphorylation; series mostly up to 57.1 µM. The method, boiled down:
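Room-temperature AlphaScreen kinase assay; pre-activated HepG2 lysate as JNK3 source, biotin-GST-cJun(1-79) substrate, 10 uM ATP, compound 15 min preincubation.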

Experiment [9] addresses Dual specificity protein kinase CLK4 (Homo sapiens) (UniProt Q9HAZ1). Nature of the experiment: qHTS Assay for Inhibitors of CDC-like Kinase 4 (Kinase-Glo Assay) (AID 1770). Also: nearly all actives have a fitted effect of over 65% in size. Also: potency is read from the fitted curve at half-maximal effect. As to conditions: recombinant Clk4, Kinase-Glo ATP depletion luminescence; series mostly up to 66.7 µM. The method, boiled down: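 Clk4 25 nM, RS peptide 100 uM, ATP 1 uM, pH 7.5 Tris, 10 mM MgCl2, 2.5 mM DTT; 4.5 h RT; ATP depletion read by Kinase-Glo luminescence.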

The target is the same in experiment [10]. Nature of the experiment: qHTS Assay for Inhibitors of CDC-like Kinase 4 (ADP-FP Assay) (AID 1795). Also: % is scaled to controls: 0 for no effect and ±100 for the full control effect; nearly all actives have a fitted effect of over 60% in size. Conditions: Transcreener ADP fluorescence polarization; series mostly up to 50 µM. In a few lines: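 Kinase activity was followed as ADP output, converted from fluorescence polarization with a calibration curve. Reactions ran one hour at low ATP (1 uM) with RS peptide substrate.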

The target in experiment [11] is Ubiquitin carboxyl-terminal hydrolase 1 (Homo sapiens) (UniProt O94782). Nature of the experiment: Inhibitors of USP1/UAF1: Pilot qHTS (AID 504865).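 Also: rhodamine fluorescence freed from ubiquitin-rhodamine substrate followed over time; top concentration of the series differs between compounds; % is scaled to controls: 0 for no effect and ±100 for the full control effect; nearly all actives have a fitted effect of over 35% in size.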 As to conditions: purified USP1/UAF1, Ub-rhodamine cleavage fluorescence; series mostly up to 54.9 µM. The method, boiled down: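 Enzyme-free wells gave the negative control, while test wells held 1nM USP1/UAF1 preincubated with compound for 15 min at room temperature. Ub-Rho at 150nM final started the reaction, and fluorescence at 480/540 nm was recorded kinetically.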

Experiment [12] can be described thus: Primary qHTS for small molecule stabilizers of the endoplasmic reticulum resident proteome: Secreted ER Calcium Modulated Protein (SERCaMP) assay (AID 1508630). Also: % is scaled to controls: 0 for no effect and ±100 for the full control effect. Conditions: SH-SY5Y GLuc-SERCaMP (Gaussia luciferase released on ER calcium loss) secretion, thapsigargin, luminescence; series mostly up to 38.4 µM. The method, boiled down:
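GLuc-SERCaMP-expressing SH-SY5Y cells, pretreated 16 h with compound, are challenged with thapsigargin to empty ER calcium stores; after 4 h, coelenterazine is added directly to the medium and luminescence is imaged.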

The target in experiment [13] is 3',5'-cyclic-AMP phosphodiesterase 4B (Homo sapiens) (UniProt Q07343). Nature of the experiment: qHTS Assay for Inhibitors of PDE-IV (AID 607; active = well fitted activation curve with a large enough effect in the main read-out, with a control signal flat, not every such curve was filed as active; also: % of control where 0% means no effect). Conditions: HEK293 ACTOne CNG channel cells, membrane potential fluorescence; series mostly up to 22.9 µM. The method, boiled down: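 The readout is membrane depolarisation from a cAMP-sensing CNG channel, detected with a potential dye at ex 535/em 590. Cells were HEK293-derived (endogenous PDE-IV) at 1000 cells/well, titrated up to 22.9 uM final.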

In experiment [14] the target is Dual specificity protein kinase CLK4 (Homo sapiens) (UniProt Q9HAZ1). Nature of the experiment: qHTS Assay for Inhibitors of CDC-like Kinase 4 (ADP-Glo Assay) (AID 1771). Also: potency is read from the fitted curve at half-maximal effect; nearly all actives have a fitted effect of over 70% in size. As to conditions: recombinant CLK4, ADP-Glo luminescence; series mostly up to 80 µM. In a few lines: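 Kinase reaction: Clk4 at 25 nM, RS repeat peptide substrate at 100 uM, ATP at 1 uM, 1 hr, room temperature. Product ADP detected as luciferase signal via ADP-Glo.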

The target of experiment [15] is Cytochrome P450 3A4 (Homo sapiens) (UniProt P08684). Nature of the experiment: qHTS Assay for Activators of Cytochrome P450 3A4 (AID 885). Also: nearly all actives have a fitted effect of over 65% in size. Conditions: recombinant CYP3A4, Luciferin-PPXE luminescence, 60 min; series mostly up to 57.1 µM. The method, boiled down: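 Steps: enzyme/substrate mix dispensed; compound added, 10 min RT; NADPH regeneration solution added, 60 min RT; luciferin detection buffer stops reaction; 20 min later luminescence measured.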

Experiment [16] addresses Cytochrome P450 2D6 (Homo sapiens) (UniProt P10635). Nature of the experiment: qHTS Assay for Inhibitors and Substrates of Cytochrome P450 2D6 (AID 891). Also: potency is read from the fitted curve at half-maximal effect; nearly all actives have a fitted effect of over 60% in size. Conditions: recombinant CYP2D6, luciferin-ME EGE luminescence; series mostly up to 57.1 µM. In a few lines: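 Human CYP2D6 (5 nM) with 30 uM Luciferin-ME EGE (at Km) in 100 mM KPO4, compound preincubated 10 min, then NADPH regeneration system for 60 min at room temperature. Luciferin read by luminescence; normalized to 1.43 uM quinidine.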

For experiment [17], the target named is Cytochrome P450 2C19 (Homo sapiens) (UniProt P33261). Nature of the experiment: qHTS Assay for Inhibitors and Substrates of Cytochrome P450 2C19 (AID 899). Also: potency is read from the fitted curve at half-maximal effect; nearly all actives have a fitted effect of over 60% in size. As to conditions: recombinant CYP2C19, luciferin-H EGE luminescence; series mostly up to 57.1 µM. In a few lines:
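Reactions contain 5nM enzyme, 10uM Luciferin-H EGE (KM) and 50mM KPO4; compound preincubates 10 min at 37C, NADPH regeneration starts turnover for 60 min. Luminescence after detection reagent gives activity.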

Lysosomal acid glucosylceramidase (Homo sapiens), sequence (P04062 whole entry, looked up): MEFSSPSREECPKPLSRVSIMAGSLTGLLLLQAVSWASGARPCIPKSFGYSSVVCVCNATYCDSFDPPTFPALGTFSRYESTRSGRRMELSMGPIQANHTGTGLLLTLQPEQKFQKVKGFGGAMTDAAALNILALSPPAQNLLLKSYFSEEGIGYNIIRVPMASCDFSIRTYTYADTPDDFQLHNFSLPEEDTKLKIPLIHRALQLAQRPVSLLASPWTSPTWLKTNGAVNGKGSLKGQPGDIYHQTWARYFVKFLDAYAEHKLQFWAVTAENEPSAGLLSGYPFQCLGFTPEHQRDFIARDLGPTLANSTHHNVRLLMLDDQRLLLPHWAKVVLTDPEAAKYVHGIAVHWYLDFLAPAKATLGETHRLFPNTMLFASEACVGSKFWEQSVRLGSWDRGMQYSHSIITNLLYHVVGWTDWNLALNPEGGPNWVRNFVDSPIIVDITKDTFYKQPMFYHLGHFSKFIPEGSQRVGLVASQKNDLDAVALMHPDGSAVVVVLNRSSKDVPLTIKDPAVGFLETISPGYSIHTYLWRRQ
Cytochrome P450 1A2 (Homo sapiens), sequence (P05177 whole entry, looked up): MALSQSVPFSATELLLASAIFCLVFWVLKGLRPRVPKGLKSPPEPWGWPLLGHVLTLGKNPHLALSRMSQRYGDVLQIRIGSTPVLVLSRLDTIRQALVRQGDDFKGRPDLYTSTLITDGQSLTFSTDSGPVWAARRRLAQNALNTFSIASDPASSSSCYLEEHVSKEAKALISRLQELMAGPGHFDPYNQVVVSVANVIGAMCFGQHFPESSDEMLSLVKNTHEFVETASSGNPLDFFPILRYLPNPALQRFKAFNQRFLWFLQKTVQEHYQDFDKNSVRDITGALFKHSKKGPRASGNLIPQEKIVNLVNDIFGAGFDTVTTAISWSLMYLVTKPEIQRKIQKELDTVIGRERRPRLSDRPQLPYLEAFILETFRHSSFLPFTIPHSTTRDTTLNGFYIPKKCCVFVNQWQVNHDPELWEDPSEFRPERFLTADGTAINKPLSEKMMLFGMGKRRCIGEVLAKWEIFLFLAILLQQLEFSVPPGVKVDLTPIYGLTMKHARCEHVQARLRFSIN
Ubiquitin carboxyl-terminal hydrolase 1 (Homo sapiens), sequence (O94782 whole entry, looked up): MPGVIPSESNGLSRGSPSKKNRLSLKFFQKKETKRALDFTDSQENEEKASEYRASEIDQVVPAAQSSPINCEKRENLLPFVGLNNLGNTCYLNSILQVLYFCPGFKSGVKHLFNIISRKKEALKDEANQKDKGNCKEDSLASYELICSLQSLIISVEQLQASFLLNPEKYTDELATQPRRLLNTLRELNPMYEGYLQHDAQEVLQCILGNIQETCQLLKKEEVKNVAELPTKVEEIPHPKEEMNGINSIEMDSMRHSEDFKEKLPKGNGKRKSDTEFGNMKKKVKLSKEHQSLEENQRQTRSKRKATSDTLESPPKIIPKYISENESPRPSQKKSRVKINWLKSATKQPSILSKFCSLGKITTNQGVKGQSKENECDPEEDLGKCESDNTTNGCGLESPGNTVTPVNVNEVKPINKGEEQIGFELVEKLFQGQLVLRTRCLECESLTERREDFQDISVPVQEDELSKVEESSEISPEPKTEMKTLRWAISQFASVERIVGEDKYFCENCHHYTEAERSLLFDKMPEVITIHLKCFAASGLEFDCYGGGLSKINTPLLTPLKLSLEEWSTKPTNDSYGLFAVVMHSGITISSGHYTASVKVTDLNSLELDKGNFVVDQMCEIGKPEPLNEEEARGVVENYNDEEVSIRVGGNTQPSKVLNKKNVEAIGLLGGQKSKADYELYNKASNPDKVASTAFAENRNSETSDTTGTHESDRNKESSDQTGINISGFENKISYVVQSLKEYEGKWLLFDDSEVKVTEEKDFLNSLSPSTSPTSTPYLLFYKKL
Dual specificity protein kinase CLK4 (Homo sapiens), sequence (Q9HAZ1 whole entry, looked up): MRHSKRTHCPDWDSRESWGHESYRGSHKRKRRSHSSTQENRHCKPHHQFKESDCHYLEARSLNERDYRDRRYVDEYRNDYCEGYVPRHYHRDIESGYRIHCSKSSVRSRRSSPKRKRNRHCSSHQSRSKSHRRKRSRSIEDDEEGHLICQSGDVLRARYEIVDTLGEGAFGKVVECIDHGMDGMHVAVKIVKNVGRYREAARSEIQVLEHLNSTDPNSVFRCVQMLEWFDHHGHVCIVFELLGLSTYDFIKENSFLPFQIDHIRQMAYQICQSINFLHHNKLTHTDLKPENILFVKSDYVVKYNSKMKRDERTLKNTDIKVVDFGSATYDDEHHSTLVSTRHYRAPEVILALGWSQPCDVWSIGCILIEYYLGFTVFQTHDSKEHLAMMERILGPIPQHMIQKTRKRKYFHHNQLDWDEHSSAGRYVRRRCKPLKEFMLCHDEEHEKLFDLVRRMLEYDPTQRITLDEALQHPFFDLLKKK
Glucocorticoid receptor (Homo sapiens), sequence (P04150 whole entry, looked up, the tested form may be a part): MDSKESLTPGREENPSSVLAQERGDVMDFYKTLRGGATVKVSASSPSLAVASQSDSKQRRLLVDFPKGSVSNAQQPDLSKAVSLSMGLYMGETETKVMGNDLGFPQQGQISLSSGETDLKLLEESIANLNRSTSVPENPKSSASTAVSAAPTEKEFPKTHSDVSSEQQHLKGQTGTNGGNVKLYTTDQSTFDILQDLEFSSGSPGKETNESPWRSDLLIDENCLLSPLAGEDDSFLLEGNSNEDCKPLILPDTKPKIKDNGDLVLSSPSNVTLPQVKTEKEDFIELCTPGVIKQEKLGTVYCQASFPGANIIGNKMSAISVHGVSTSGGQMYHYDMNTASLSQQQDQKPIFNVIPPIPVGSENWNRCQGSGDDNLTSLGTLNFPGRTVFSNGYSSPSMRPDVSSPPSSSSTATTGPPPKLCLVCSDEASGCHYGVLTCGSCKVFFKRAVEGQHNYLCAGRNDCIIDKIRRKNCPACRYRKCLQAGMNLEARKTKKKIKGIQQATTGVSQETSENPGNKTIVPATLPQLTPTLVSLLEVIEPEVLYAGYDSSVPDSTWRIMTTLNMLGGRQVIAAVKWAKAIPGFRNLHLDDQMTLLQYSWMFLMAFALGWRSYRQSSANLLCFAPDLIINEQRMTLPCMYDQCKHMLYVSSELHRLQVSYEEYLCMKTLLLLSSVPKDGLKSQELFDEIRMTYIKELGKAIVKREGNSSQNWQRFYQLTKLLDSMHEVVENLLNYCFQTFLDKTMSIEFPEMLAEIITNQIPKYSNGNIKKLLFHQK
Cytochrome P450 3A4 (Homo sapiens), sequence (P08684 whole entry, looked up): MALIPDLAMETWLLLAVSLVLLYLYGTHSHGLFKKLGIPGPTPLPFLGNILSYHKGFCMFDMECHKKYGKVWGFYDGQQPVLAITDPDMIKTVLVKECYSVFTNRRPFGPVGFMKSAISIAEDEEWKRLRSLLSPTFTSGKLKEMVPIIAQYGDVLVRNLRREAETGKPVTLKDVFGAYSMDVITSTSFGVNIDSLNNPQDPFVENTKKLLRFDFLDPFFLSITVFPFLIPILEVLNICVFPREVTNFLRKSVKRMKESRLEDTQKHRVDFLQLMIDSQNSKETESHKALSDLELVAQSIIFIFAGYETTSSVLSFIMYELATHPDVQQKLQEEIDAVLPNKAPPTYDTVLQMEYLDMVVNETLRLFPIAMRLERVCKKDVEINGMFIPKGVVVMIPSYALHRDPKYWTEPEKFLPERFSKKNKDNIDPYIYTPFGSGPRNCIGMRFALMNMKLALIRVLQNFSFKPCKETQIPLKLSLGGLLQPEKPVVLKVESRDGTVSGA
3',5'-cyclic-AMP phosphodiesterase 4B (Homo sapiens), sequence (Q07343 whole entry, looked up): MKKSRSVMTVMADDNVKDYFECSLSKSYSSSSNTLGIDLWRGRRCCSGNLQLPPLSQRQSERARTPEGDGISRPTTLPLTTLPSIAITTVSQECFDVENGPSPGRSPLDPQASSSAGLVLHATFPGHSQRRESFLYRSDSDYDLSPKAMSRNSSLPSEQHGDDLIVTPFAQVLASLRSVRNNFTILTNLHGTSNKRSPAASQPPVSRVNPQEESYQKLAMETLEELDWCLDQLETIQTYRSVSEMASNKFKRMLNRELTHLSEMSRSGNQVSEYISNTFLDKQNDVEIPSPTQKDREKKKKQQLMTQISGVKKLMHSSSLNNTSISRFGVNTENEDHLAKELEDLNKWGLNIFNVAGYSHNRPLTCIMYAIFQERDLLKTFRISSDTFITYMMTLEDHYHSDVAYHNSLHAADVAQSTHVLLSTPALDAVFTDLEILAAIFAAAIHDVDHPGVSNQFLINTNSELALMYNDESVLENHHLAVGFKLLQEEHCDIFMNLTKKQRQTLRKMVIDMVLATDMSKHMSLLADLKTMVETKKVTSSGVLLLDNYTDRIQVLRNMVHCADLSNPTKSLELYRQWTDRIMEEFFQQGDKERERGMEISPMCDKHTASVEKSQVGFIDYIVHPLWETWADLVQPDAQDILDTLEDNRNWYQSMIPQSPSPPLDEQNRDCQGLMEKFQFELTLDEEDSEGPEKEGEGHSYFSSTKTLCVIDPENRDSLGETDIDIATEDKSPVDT
Cytochrome P450 2C19 (Homo sapiens), sequence (P33261 whole entry, looked up): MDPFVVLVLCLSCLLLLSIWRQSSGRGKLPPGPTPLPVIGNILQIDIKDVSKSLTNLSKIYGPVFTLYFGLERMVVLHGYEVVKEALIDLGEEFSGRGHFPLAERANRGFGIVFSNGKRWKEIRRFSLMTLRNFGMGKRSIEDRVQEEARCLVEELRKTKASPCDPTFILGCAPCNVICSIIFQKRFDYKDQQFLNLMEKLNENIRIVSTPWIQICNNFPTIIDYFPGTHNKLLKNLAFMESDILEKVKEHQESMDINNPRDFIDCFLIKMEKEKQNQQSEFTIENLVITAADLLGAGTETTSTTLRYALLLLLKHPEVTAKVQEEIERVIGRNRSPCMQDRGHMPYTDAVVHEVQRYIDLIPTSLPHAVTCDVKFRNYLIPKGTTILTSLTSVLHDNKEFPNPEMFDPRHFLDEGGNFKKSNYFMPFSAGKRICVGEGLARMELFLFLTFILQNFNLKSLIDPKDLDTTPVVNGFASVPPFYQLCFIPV

Turning to `CCNc1ncc2nc(-c3ccccc3)c(=O)n(C)c2n1`, the Potency in experiment [1] was greater than 11.4 µM; in experiment [3], 0.398 µM (active); in [6] it was greater than 9.22 µM; in experiment [7], greater than 46 µM. Further, the values for the activity change, negative = inhibition in [2] and in [4] were -13.4% and -7.59%, respectively. Besides, the activity, negative = inhibition in [5] is -9.07%. Further, the Potency result in [8], in experiment [9], in experiment [10] and in experiment [11] was “inactive” throughout. Besides, the outcome in experiment [12] was inactive.
On to `CCNc1ncc2nc(C)c(=O)n(C[C@H]3CCCO3)c2n1`, for which the Potency in experiment [1] was greater than 11.4 µM; in [3] it was 3.98 µM (active); in [6], greater than 9.22 µM; in experiment [7], greater than 46 µM. The activity change, negative = inhibition in experiment [2] is 3.27%; in [4], -7.96%. Also, the activity, negative = inhibition in [5] was -8.96%. For the same compound, the Potency entry in experiment [8], in experiment [13], in [9], in experiment [10] and in [11] was “inactive” in each case. In addition, the outcome in [12] was inactive.
Take `COc1cccc(-c2nccc(NCCc3c[nH]c4ccc(OC)cc34)n2)c1`: the Potency in experiment [1] was 6.96 µM (active); in [7] it was greater than 46 µM; in [9], 25.1 µM (active); in experiment [14], 28.2 µM (active). The activity change, negative = inhibition in [4] is -15.8%. In addition, the activity, negative = inhibition in experiment [5] was -25.8%. Further, the Potency entry in [8] and in [11] was “inactive” each time. The result in experiment [12] was inactive.
On to `COCCn1c(=O)c(-c2cccs2)nc2cncnc21`, for which the Potency in experiment [1] was greater than 11.4 µM; in experiment [3], 3.16 µM (active); in experiment [6], greater than 9.22 µM; in experiment [7], greater than 46 µM. In addition, the activity change, negative = inhibition in experiment [2] is -17.4%; in [4] it was 11.8%. The activity, negative = inhibition in experiment [5] was -2.25%. Moreover, the Potency result in experiment [8], in experiment [15], in experiment [9], in [10] and in [11] was “inactive” each time. For the same compound, in experiment [12], the result was inactive.
`COc1ccc2[nH]cc(CCNc3nc(-c4cccnc4)nc4ccccc34)c2c1`: the activity change, negative = inhibition in experiment [2] was -14.3%. Moreover, the Potency in [3] is 0.501 µM (active); in [6] it was greater than 46 µM; in experiment [7] it was greater than 46 µM; in [16], 6.31 µM (active); in experiment [9], 11.2 µM (active); in experiment [14] it was 7.94 µM (active). Besides, in experiment [5], the activity, negative = inhibition was -15.6%. Further, the Potency entry in [8], in experiment [15] and in experiment [11] was “inactive” throughout. The result in experiment [12] was inactive.
Turning to `Cc1noc(C)c1-c1nc(Nc2ccc(F)cc2)c2ccccc2n1`, the Potency in experiment [1] was greater than 11.4 µM; in experiment [3], 0.251 µM (active); in [6], greater than 46 µM; in [7] it was greater than 46 µM; in [17] it was 3.16 µM (active). Moreover, the activity change, negative = inhibition in experiment [2] was -5.88%; in experiment [4], 11.3%. Moreover, the activity, negative = inhibition in experiment [5] is 4.28%. Further, the Potency result in experiment [8], in experiment [9], in experiment [10] and in experiment [11] was “inactive” throughout. Also, the outcome in experiment [12] was inactive.
